Growth data for 8 compounds are collected here from PubChem BioAssay (NCI).

Among the test systems are NCI-H23 lung; NCI-H226 lung; NCI-H322M lung; HOP-62 NSCLC; NCI-H460 lung; HOP-92 NSCLC; NCI-H522 lung; A549/ATCC NSCLC; 786-0 renal; COLO 205 colon; DU-145 prostate; K-562 leukemia; MALME-3M melanoma; MDA-MB-231 breast; RXF 393 renal; SF-268 CNS; SF-295 CNS; SF-539 CNS; UACC-257 melanoma; M14 melanoma.
Experiment in all cases: NCI-60 one-dose screen, 48 h (100 = growth as untreated, 0 = no growth, -100 = all killed)
Holding throughout (conditions): 10 µM unless noted

Molecules are shown by their SMILES. Compounds without any hit were thinned out: in the full panel of roughly 83,000, 20% have a hit.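 96-well plates, one dose, 48 hours. Percent growth reported; active if below 10.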 A number with no mark means an inactive call. The source made the active and inactive calls.

Consider `O=C1[C@@H]2Cc3c([nH]c4ccccc34)[C@H](c3ccc(Cl)cc3)N2C(=O)CN1C1CCN(Cc2ccccc2)CC1`, for which the growth was 74.1% in the assay with NCI-H23 lung; 70.5% with NCI-H226 lung; 59.2% with NCI-H322M lung; 75.7% in the assay with HOP-62 NSCLC; 34.4% with NCI-H460 lung; 41.4% in the assay with HOP-92 NSCLC. Further, the growth with NCI-H522 lung was 84.6%; in the assay on A549/ATCC NSCLC it was 38.8%; with 786-0 renal, 68.1%; with COLO 205 colon it was 53.4%; with DU-145 prostate, 56.1%; in the assay with K-562 leukemia, 9.57% (active). Besides, the growth was 74.5% with MALME-3M melanoma; 68.6% with MDA-MB-231 breast; 57.6% with RXF 393 renal; 50.5% in the assay with SF-268 CNS; 70.6% in the assay with SF-295 CNS; 77.6% in the assay on SF-539 CNS. The growth was 61.4% in the assay with UACC-257 melanoma and 27.9% with M14 melanoma.

Regarding `CS(=O)(=O)c1ccc(/C(=N/N=C(N)N)c2ccc(Cl)cc2)cc1`, the growth was 95.4% in the assay on NCI-H23 lung; 95.5% in the assay on NCI-H226 lung; 94.9% with NCI-H322M lung; 85.1% in the assay with HOP-62 NSCLC; 99.1% with NCI-H460 lung; 57.2% with HOP-92 NSCLC. In addition, the growth in the assay on NCI-H522 lung was 77.4%; with A549/ATCC NSCLC it was 99.2%; in the assay on 786-0 renal, 88.5%; in the assay with COLO 205 colon, 91.5%; in the assay on DU-145 prostate, 101%; with K-562 leukemia it was 40.7%. For the same compound, the growth was 81.6% in the assay with MALME-3M melanoma; 96.1% with MDA-MB-231 breast; 82.6% in the assay with RXF 393 renal; 80.7% in the assay with SF-268 CNS; 95.4% in the assay with SF-295 CNS; 91.8% with SF-539 CNS. Besides, the results for the growth with UACC-257 melanoma and in the assay with M14 melanoma were 90.2% and 72.8%, respectively.

For the compound `COc1ccc(Cn2cc(C#N)c(N)c2C(C)=O)cc1`, the growth is 101% with NCI-H23 lung; 101% in the assay with NCI-H226 lung; 98.8% in the assay on NCI-H322M lung; 104% with HOP-62 NSCLC; 104% with NCI-H460 lung; 87.5% in the assay on HOP-92 NSCLC. Also, the growth is 102% in the assay with NCI-H522 lung; 110% in the assay with A549/ATCC NSCLC; 111% in the assay with 786-0 renal; 111% in the assay with COLO 205 colon; 107% in the assay on DU-145 prostate; 103% in the assay on K-562 leukemia. Moreover, the growth in the assay on MALME-3M melanoma is 102%; in the assay on MDA-MB-231 breast, 94.8%; in the assay with RXF 393 renal, 102%; in the assay on SF-268 CNS, 96.5%; in the assay with SF-295 CNS, 110%; in the assay on SF-539 CNS, 99.5%. Also, the growth in the assay with UACC-257 melanoma is 106%; with M14 melanoma, 110%.

`CN1CCN(c2ccc(Nc3nc(NCCCNS(=O)(=O)c4ccc(C(F)(F)F)cc4)c4sccc4n3)cc2)CC1`: the growth in the assay with NCI-H23 lung was 2.34% (active); in the assay with NCI-H226 lung, 57.9%; in the assay with NCI-H322M lung, -1.68% (active); in the assay with HOP-62 NSCLC, -49.1% (active); in the assay on NCI-H460 lung, -47.8% (active); with HOP-92 NSCLC it was -55.9% (active). Besides, the growth in the assay with NCI-H522 lung was -85.6% (active); with A549/ATCC NSCLC it was -12.1% (active); with 786-0 renal it was -82.2% (active); in the assay on COLO 205 colon, -76% (active); in the assay on DU-145 prostate, -8.78% (active); in the assay on K-562 leukemia, 5.24% (active). The growth with MALME-3M melanoma is -87.8% (active); in the assay on MDA-MB-231 breast, -60.1% (active); in the assay on RXF 393 renal it was -87% (active); in the assay with SF-268 CNS, -53.3% (active); with SF-295 CNS it was -74.6% (active); in the assay with SF-539 CNS, -92.6% (active). Further, the values for the growth in the assay with UACC-257 melanoma and in the assay on M14 melanoma were -91.7% (active) and -80.5% (active), respectively.

For `Brc1ccc(-c2cc(-c3ccc4c(c3)OCCO4)n[nH]2)s1`, the growth in the assay on NCI-H23 lung is 40.6%; in the assay with NCI-H226 lung, 75.4%; with NCI-H322M lung, 42.7%; in the assay with HOP-62 NSCLC, 51.3%; with NCI-H460 lung, 14.3%; with HOP-92 NSCLC, 64.2%. The growth in the assay on NCI-H522 lung is 20.9%; with A549/ATCC NSCLC, 33.3%; in the assay with 786-0 renal it was 73.5%; in the assay on COLO 205 colon it was 28.7%; with DU-145 prostate it was 39.8%; in the assay on K-562 leukemia, 12.4%. In addition, the growth in the assay with MALME-3M melanoma was 45.8%; with MDA-MB-231 breast it was 41.9%; in the assay with RXF 393 renal it was 32%; in the assay with SF-268 CNS it was 62.4%; in the assay on SF-295 CNS it was 18.4%; with SF-539 CNS, 23.5%. For the same compound, the values for the growth in the assay with UACC-257 melanoma and in the assay on M14 melanoma were 75.1% and 21.3%, respectively.

Turning to `Cc1ccc2c(n1)C(=O)C(Cl)=C(Nc1ccc(C)c(C)c1)C2=O`, the growth with NCI-H23 lung was 11.7%; in the assay with NCI-H226 lung it was 36%; in the assay on NCI-H322M lung, 60.9%; with HOP-62 NSCLC, 60.2%; in the assay on NCI-H460 lung it was 46.4%; with HOP-92 NSCLC, 105%. In addition, the growth is 58.9% with NCI-H522 lung; 24.5% with A549/ATCC NSCLC; 104% with 786-0 renal; 105% in the assay on COLO 205 colon; 6.17% (active) in the assay on DU-145 prostate; 4.14% (active) in the assay on K-562 leukemia. The growth was 85.4% in the assay on MALME-3M melanoma; 49.3% in the assay with MDA-MB-231 breast; 85.7% with RXF 393 renal; 79.1% in the assay with SF-268 CNS; 44.7% in the assay with SF-295 CNS; 59.9% in the assay with SF-539 CNS. Besides, the growth in the assay on UACC-257 melanoma was 16%; in the assay with M14 melanoma, 42.5%.

As for `Clc1ccc2[nH]cc(-c3nn4cc(-c5ccncc5)nc4s3)c2c1`, the growth with NCI-H23 lung is 43.1%; with NCI-H226 lung it was 22.7%; in the assay with NCI-H322M lung, 49.2%; in the assay with HOP-62 NSCLC, 46.6%; in the assay with NCI-H460 lung, 10.1%; with HOP-92 NSCLC, 33.8%. For the same compound, the growth in the assay with NCI-H522 lung is 36.4%; in the assay with A549/ATCC NSCLC, 68.6%; in the assay on 786-0 renal, 69.9%; with COLO 205 colon, 69.5%; in the assay on DU-145 prostate, 53.1%; in the assay with K-562 leukemia it was 49%. The growth was 26.9% with MALME-3M melanoma; 50.8% in the assay on MDA-MB-231 breast; 79% in the assay on RXF 393 renal; 39.1% with SF-268 CNS; 71% in the assay with SF-295 CNS; 25.8% with SF-539 CNS. Besides, the growth in the assay on UACC-257 melanoma is 90.7%; in the assay with M14 melanoma, 67.7%.

With `CC1(C)CC[C@]23CC[C@]4(C)[C@H](CC[C@@H]5[C@@]6(C)CC[C@H](NCO)C(C)(C)[C@@H]6CC[C@]54C)[C@H]2[C@H]1OC3`, the growth with NCI-H23 lung was 55.7%; in the assay on NCI-H226 lung, 97.2%; in the assay on NCI-H322M lung, 84.2%; in the assay on HOP-62 NSCLC it was 79.8%; in the assay with NCI-H460 lung, -41.1% (active); with HOP-92 NSCLC, 40.1%. Moreover, the growth in the assay with NCI-H522 lung was 101%; in the assay on A549/ATCC NSCLC, 60.5%; with 786-0 renal it was 64.3%; in the assay on COLO 205 colon, -48.5% (active); with DU-145 prostate, 14.8%; with K-562 leukemia, 4.93% (active). Also, the growth in the assay with MALME-3M melanoma was 93.5%; in the assay on MDA-MB-231 breast it was 19.7%; in the assay on RXF 393 renal, 56.3%; in the assay on SF-268 CNS, 77%; in the assay on SF-295 CNS, 59.6%; in the assay on SF-539 CNS it was 69%. For the same compound, the growth in the assay with UACC-257 melanoma is 103%; with M14 melanoma it was 35.9%.
